A short description of experiment [1]: Nuclear factor erythroid 2-related factor 2/antioxidant responsive element (Nrf2/ARE) small molecule agonists: qHTS cell viability counter screen in human keratinocytes (AID 1919968; active = well fitted curve in the direction sought with a large enough effect in the repeat runs; an effect the other way counts as inactive or inconclusive; note: nearly all actives have a fitted effect of over 55% in size). Put shortly:
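Fluorescence read-out from CellTiter-Fluor after 1 h at 37 C. Wells held HaCaT-derived ARE-luciferase reporter cells (1,500/well) treated 23 h with DMSO-dissolved compounds. Run in the same wells as the luciferase agonist read.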
For orientation: Quantitative high-throughput screening tests each substance at several concentrations.

A short description of experiment [2]: Nuclear factor erythroid 2-related factor 2/antioxidant responsive element (Nrf2/ARE) small molecule agonists: luciferase reporter gene qHTS assay in human keratinocytes (AID 1919969; note: nearly all actives have a fitted effect of over 35% in size; note: potency is the fitted concentration of half-maximal effect). (In general: A reporter such as luciferase makes a cellular process visible.)
For experiment [3], the target named is Gonadotropin-releasing hormone receptor (Homo sapiens) (UniProt P30968). Kind of experiment: Human gonadotropin-releasing hormone receptor (GnRHR) small molecule agonists, calcium flux assay in GnRHR-HEK293 cells (AID 1920063). Note: nearly all actives have a fitted effect of over 35% in size. Put shortly: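 Calcium-dye fluorescence, Ex/Em=480/540, recorded every 1 sec over 3 min after compound addition to GnRHR-HEK293 cells. Cells had been seeded 18 hours earlier and dye-loaded for 1 hour at 37 C. Fifteen concentrations, triplicates.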
A general note: A change in cytosolic calcium serves as a functional read-out for many receptors and channels.

Experiment [4] deals with KiSS-1 receptor (Homo sapiens) (UniProt Q969F8). Kind of experiment: Human kisspeptin (KISS1R) small molecule agonists, calcium flux assay in KISS1R-HEK293 cells (AID 1920064; active = well fitted curve in the direction sought with a large enough effect in the repeat runs; an effect the other way counts as inactive or inconclusive). Put shortly:
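Calcium flux read-out: kinetic fluorescence at Ex/Em=480/540, 1 s intervals over 3 min, after pin-tool compound addition to dye-loaded KISS1R-HEK293 cells. Fifteen concentrations, triplicates.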

Experiment [5] can be described thus: G protein-coupled receptor (GPCR) small molecule agonists, calcium flux assay: HEK293 wild type cell line counter screen (AID 1920065). Put shortly:
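Agonist mode; 18 h seeding at 37 C, 1 h dye load at 37 C; compounds pinned from DMSO, ATP as positive control; kinetic fluorescence 480/540 nm, 3 min, 1 s reads; 15 concentrations, triplicate.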

Experiment [6] is described as follows: p53 small molecule agonists, cell-based qHTS assay with human liver microsomes (AID 1963577). Put shortly:
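Compounds act here after metabolic activation: human liver microsomes and NADPH, both at 0.5 mg/mL final, were co-added to p53RE-bla cells. Incubation ran 16 h at 37 C, followed by LiveBLAzer detection.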

A short description of experiment [7]: p53 small molecule agonists, cell-based qHTS assay with rat liver microsomes (AID 1963578). Put shortly: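 Read-out is beta-lactamase reporter fluorescence (LiveBLAzer, 2 h, room temperature, dark) in p53RE-bla cells treated 16 h at 37 C with compound, rat liver microsomes and NADPH, both 0.5 mg/mL final.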
Experiment [8] is described as follows: p53 small molecule agonists, cell-based qHTS assay with human liver microsomes: qHTS cell viability counter screen (AID 1963579). Note: nearly all actives have a fitted effect of over 45% in size. Put shortly: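 Cells carrying the p53 response-element beta-lactamase reporter are treated for 16 h at 37 C with test compounds in the presence of human liver microsomes and NADPH (both 0.5 mg/mL final); ATP-based CellTiter-Glo luminescence then reports viability.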

Experiment [9] is described as follows: p53 small molecule agonists, cell-based qHTS assay with rat liver microsomes: qHTS cell viability counter screen (AID 1963580). Note: nearly all actives have a fitted effect of over 45% in size. Put shortly: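 Counter screen for cytotoxicity under metabolic activation: rat liver microsomes and NADPH, 0.5 mg/mL final each, added with compounds to p53RE-bla HCT-116 cells; 16 h at 37 C, then ATP luminescence read.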
Experiment [10] is described as follows: p53 small molecule agonists, cell-based qHTS assay (AID 1963582; active = well fitted activation curve with a large enough effect in the signal ratio in the repeat runs, not every such curve was filed as active; the % refers to the signal ratio). Put shortly:
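Fluorescence intensity read-out of a beta-lactamase reporter under a p53 response element. Cells were exposed to DMSO-dissolved compounds for 16 h at 37 C, then developed with FRET substrate for 2 h at RT.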

For experiment [11], the target named is 5-hydroxytryptamine receptor 2A (Homo sapiens) (UniProt P28223). Kind of experiment: 5-hydroxytryptamine receptor 2A (HTR2A) small molecule antagonists, cell-based qHTS assay (AID 1963586). Note: nearly all actives have a fitted effect of over 45% in size. Put shortly:
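CHO cells stably expressing human HTR2A were plated for 18 h at 37 C, then loaded with calcium dye for 1 h. Compounds were preincubated 5 min at room temperature before DOI (4 nM solution) was added. Kinetic fluorescence was read for 3 min.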

For experiment [12] the target is unchanged. As to the kind of experiment: 5-hydroxytryptamine receptor 2A (HTR2A) small molecule agonists, cell-based qHTS assay (AID 1963587). Note: nearly all actives have a fitted effect of over 30% in size. Put shortly:
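HTR2A-CHO cells, plated 18 h at 37 C/5% CO2, dye-loaded 1 h at 37 C; compounds in DMSO added by pin tool (agonist mode). Intracellular calcium flux read as kinetic fluorescence on FDSS over 2 min at 1 s intervals.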

The target in experiment [13] is Muscarinic acetylcholine receptor M1 (Homo sapiens) (UniProt P11229). As to the kind of experiment: Cholinergic receptor muscarinic 1 (CHRM1) small molecule antagonists, cell-based qHTS assay (AID 1963588). Note: nearly all actives have a fitted effect of over 40% in size. Put shortly: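 Compounds were tested at 15 concentrations in three independent runs. Dye-loaded CHRM1-CHO cells were exposed 5 min at room temperature before stimulation by acetylcholine added at 50nM. Intracellular calcium was read kinetically on FDSS for 3 min.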

Experiment [14] shares this target. Kind of experiment: Cholinergic receptor muscarinic 1 (CHRM1) small molecule agonists, cell-based qHTS assay (AID 1963589). Note: nearly all actives have a fitted effect of over 35% in size. Put shortly: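 Calcium flux read-out: kinetic fluorescence at 1 sec intervals after pin-tool compound addition to dye-loaded CHRM1-CHO cells (human M1). Agonist mode; 15 concentrations tested in triplicate independent runs.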
The nature of experiment [15]: cAMP Responsive Elements (CRE) small molecule agonists, cell-based qHTS assay (AID 1963590). Put shortly:
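Beta-lactamase reporter readout: LiveBLAzer B/G FRET substrate, 2 h at room temperature, added after 3 h compound treatment of CRE-bla HEK 293T cells at 37 C/5% CO2.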

The nature of experiment [16]: cAMP Responsive Elements (CRE) small molecule antagonists, cell-based qHTS assay (AID 1963591; active = well fitted inhibition curve with a large enough effect in the signal ratio in the repeat runs, not every such curve was filed as active; the % refers to the signal ratio). Put shortly:
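HEK293T CRE-bla; 18 h preincubation; compound pin-transfer; NKH477 0.25 uM final, 3 h, 37 C; LiveBLAzer FRET substrate 2 h RT.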

The target of experiment [17] is Beta-2 adrenergic receptor (Homo sapiens) (UniProt P07550). As to the kind of experiment: Adrenergic beta2 receptor (ADRB2) small molecule antagonists, cell-based qHTS assay (AID 1963592). Note: series mostly up to about 92 µM; nearly all actives have a fitted effect of over 50% in size. Put shortly:
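Assay format: CHO-ADRB2 cells, 18-20hr seeding at 37C/5% CO2, then compound plus 1nM isoproterenol agonist mix for 0.5hr RT. Homogeneous time-resolved fluorescence cAMP detection after 1hr, expressed as 665/615 nm ratio.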

Experiment [18] addresses D(2) dopamine receptor (Homo sapiens) (UniProt P14416). Kind of experiment: Dopamine D2 receptor (DRD2) small molecule agonists, cell-based qHTS assay (AID 1963594). Note: nearly all actives have a fitted effect of over 35% in size. Put shortly: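 HEK293 cells stably expressing DRD2 were cultured 24 h at 37 C, then given Ro20-1724 (0.1 mM final) and compounds for 10 min at room temperature. NKH477 (200nM) was then added for 30 min. cAMP was read by HTRF.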

The target is the same in experiment [19]. As to the kind of experiment: Dopamine D2 receptor (DRD2) small molecule antagonists, cell-based qHTS assay (AID 1963595; active = well fitted inhibition curve with a large enough effect in the signal ratio in the repeat runs, with a control signal flat; the % refers to the signal ratio). Put shortly:
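HEK293 cells stably expressing DRD2 were preincubated with 0.1 mM Ro20-1724, then with compound for 10 min at room temperature. Cells were stimulated with 200 nM NKH477 plus 12 nM quinpirole for 30 min, and cAMP was read by HTRF.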

Experiment [20] is described as follows: p53 small molecule agonists, cell-based qHTS assay: qHTS cell viability counter screen (AID 1963581). Note: nearly all actives have a fitted effect of over 45% in size. Put shortly: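 Cytotoxicity read-out: ATP-based luminescence (CellTiter-Glo, 30 min RT) measured in the same wells as the p53 reporter assay, HCT-116 p53RE-bla cells, 16 h compound exposure at 37 C.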

A number with no mark means an inactive call. Results filed as inconclusive are left out. Calls of active or inactive are those of the source. Unless noted, calls come from the whole dose curve.

Chain of Gonadotropin-releasing hormone receptor (Homo sapiens) (P30968 whole entry, looked up): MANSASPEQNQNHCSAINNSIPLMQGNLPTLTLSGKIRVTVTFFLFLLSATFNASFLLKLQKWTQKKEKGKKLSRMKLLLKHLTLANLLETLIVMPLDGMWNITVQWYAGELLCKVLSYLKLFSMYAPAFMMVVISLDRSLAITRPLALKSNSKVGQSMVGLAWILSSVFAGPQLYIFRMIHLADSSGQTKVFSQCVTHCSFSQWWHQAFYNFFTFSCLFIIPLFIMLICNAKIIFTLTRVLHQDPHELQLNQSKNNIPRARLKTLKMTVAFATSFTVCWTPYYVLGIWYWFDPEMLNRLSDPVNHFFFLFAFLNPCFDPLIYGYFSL
Chain of 5-hydroxytryptamine receptor 2A (Homo sapiens) (P28223 whole entry, looked up): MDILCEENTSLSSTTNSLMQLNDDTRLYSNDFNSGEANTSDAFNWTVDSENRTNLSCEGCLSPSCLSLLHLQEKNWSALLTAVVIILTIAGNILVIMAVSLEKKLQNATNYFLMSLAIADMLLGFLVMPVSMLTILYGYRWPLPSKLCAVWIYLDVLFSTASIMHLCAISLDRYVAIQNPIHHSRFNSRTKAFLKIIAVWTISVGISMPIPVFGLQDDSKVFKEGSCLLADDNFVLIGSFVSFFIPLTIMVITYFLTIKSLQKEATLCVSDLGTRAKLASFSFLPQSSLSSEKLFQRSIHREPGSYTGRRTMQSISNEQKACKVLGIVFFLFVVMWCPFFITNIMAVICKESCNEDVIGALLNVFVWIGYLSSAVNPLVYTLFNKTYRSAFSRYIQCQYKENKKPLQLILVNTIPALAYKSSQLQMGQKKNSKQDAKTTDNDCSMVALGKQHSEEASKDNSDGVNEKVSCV
Chain of Muscarinic acetylcholine receptor M1 (Homo sapiens) (P11229 whole entry, looked up): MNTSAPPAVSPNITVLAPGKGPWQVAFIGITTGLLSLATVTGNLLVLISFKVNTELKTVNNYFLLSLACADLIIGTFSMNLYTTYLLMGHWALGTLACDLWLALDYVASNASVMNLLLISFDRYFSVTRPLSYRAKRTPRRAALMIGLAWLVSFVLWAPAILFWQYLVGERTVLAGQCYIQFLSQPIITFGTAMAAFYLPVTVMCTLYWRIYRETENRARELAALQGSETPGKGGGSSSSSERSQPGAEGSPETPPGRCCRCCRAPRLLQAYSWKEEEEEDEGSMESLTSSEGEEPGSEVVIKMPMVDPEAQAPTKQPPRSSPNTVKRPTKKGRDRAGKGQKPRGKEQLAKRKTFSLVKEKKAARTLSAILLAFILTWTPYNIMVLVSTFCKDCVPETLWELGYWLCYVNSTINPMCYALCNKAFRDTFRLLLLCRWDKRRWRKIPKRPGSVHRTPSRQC
Chain of Beta-2 adrenergic receptor (Homo sapiens) (P07550 whole entry, looked up): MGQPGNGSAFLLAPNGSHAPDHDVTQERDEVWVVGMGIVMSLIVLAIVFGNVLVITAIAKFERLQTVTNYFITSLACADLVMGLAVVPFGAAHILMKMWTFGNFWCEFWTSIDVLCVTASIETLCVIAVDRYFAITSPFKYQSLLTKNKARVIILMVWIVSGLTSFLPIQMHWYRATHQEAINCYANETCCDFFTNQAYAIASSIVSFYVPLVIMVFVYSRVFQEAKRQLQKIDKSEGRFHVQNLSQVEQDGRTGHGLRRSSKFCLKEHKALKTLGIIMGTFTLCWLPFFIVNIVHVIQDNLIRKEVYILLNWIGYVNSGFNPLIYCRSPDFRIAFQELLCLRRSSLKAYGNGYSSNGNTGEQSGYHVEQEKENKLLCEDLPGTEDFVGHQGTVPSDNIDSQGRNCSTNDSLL
Chain of KiSS-1 receptor (Homo sapiens) (Q969F8 whole entry, looked up): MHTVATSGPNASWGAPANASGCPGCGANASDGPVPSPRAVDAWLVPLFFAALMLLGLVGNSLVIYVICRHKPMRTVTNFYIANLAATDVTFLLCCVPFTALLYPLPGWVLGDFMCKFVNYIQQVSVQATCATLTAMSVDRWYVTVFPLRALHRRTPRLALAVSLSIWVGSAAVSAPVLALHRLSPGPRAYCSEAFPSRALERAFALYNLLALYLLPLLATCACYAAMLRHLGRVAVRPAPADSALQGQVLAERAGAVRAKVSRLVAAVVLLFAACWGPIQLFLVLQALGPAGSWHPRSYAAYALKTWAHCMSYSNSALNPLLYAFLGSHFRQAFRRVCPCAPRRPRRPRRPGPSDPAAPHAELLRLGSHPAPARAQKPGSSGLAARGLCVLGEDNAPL
Chain of D(2) dopamine receptor (Homo sapiens) (P14416 whole entry, looked up): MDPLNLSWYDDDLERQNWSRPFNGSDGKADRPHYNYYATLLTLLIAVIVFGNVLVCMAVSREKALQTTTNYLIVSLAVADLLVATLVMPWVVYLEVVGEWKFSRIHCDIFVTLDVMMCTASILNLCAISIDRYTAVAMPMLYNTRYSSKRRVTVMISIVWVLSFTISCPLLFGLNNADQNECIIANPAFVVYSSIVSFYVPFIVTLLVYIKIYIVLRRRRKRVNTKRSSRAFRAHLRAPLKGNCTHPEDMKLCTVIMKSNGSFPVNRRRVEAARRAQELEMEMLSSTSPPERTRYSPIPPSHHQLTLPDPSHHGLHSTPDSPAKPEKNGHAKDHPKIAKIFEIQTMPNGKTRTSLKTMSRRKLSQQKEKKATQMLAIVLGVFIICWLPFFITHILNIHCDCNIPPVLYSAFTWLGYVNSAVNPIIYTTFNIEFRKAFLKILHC

Turning to `C#CC(O)CCCCC` (stereo not drawn), the Potency result in experiment [1], in [2], in experiment [3], in [6], in [7] and in [8] was “inactive” each time. In addition, the Potency result in experiment [9], in experiment [10], in [11], in [12], in [13] and in experiment [14] was “inactive” in each case. For the same molecule, the Potency entry in [15], in experiment [16], in experiment [17], in experiment [18] and in [19] was “inactive” throughout. The outcome in [4] and in [5] was inactive.

Regarding `CC(C)(O)c1ccccc1`, the Potency entry in experiment [1], in experiment [2], in experiment [3], in [6], in experiment [7] and in experiment [8] was “inactive” throughout. Also, the Potency result in [9], in experiment [10], in [11], in experiment [12], in experiment [13] and in experiment [14] was “inactive” in each case. Besides, the Potency entry in [15], in [16], in [17] and in experiment [18] was “inactive” each time. Also, the outcome in [4] and in experiment [5] was inactive.

Consider `O=C1[C@H](CC[C@H](O)c2ccc(F)cc2)[C@@H](c2ccc(O)cc2)N1c1ccc(F)cc1`, for which the Potency entry in experiment [1], in [2], in [3], in experiment [6], in [7] and in experiment [8] was “inactive” throughout. Further, the Potency result in [9], in experiment [10], in [11], in [12], in experiment [13] and in experiment [14] was “inactive” each time. In addition, the Potency result in experiment [15], in experiment [16], in experiment [17], in experiment [18] and in [19] was “inactive” each time. The result in experiment [4] and in [5] was inactive.

As for `NS(=O)(=O)c1cc(C(=O)NN2C[C@H]3[C@H]4CCC(C4)[C@H]3C2)ccc1Cl`, the Potency result in [1], in experiment [2], in experiment [3], in experiment [6], in [7] and in [8] was “inactive” throughout. Besides, the Potency entry in experiment [9], in [20], in experiment [14], in experiment [17], in experiment [18] and in experiment [19] was “inactive” each time. The result in experiment [4] and in [5] was inactive.

In the case of `CN(C)Cc1ccccc1`, the Potency entry in experiment [1], in experiment [2], in experiment [3], in experiment [6], in experiment [7] and in experiment [8] was “inactive” each time. The Potency result in experiment [9], in experiment [10], in experiment [11], in [12], in experiment [13] and in experiment [14] was “inactive” throughout. Further, the Potency entry in experiment [15], in experiment [16], in [17], in experiment [18] and in experiment [19] was “inactive” throughout. Besides, the outcome in experiment [4] and in experiment [5] was inactive.

`CC(C)C[C@H](NC(=O)OCC1c2ccccc2-c2ccccc21)C(=O)O`: the Potency entry in experiment [1], in experiment [3], in experiment [6], in [7], in [8] and in experiment [9] was “inactive” throughout. In addition, the Potency entry in experiment [20], in experiment [12], in experiment [13], in experiment [17], in [18] and in experiment [19] was “inactive” throughout. In [2], the Potency was 0.611 µM (active). Moreover, the outcome in [4] and in [5] was inactive.

For the molecule `CCc1cccc(CC)c1`, the Potency entry in [1], in [2], in experiment [3], in experiment [6], in experiment [7] and in experiment [8] was “inactive” in each case. In addition, the Potency entry in [9], in experiment [20], in experiment [12], in experiment [14], in experiment [16] and in experiment [17] was “inactive” each time. In addition, the Potency entry in experiment [19] was “inactive”. Also, the result in experiment [4] and in experiment [5] was inactive.

Turning to `CCCC[P+](C)(CCCC)CCCC`, the Potency entry in experiment [1], in experiment [2], in [3], in experiment [6], in experiment [7] and in experiment [8] was “inactive” in each case. Further, the Potency entry in experiment [9], in experiment [20], in [13], in experiment [17], in [18] and in experiment [19] was “inactive” in each case. Besides, the outcome in [4] and in experiment [5] was inactive.
